Source: PubChem BioAssay (National Center for Advancing Translational Sciences (NCATS))
Only some compounds are listed: those with a hit (about 2.8% of all), similar ones and a draw of the others.
SNCA viab count: GF-AFC viability counterscreen for inhibitors of alpha-synuclein gene (SNCA) expression | HEK-293-SNCA-luc viability, GF-AFC fluorescence, 24 h | Potency, µM (titrated, usually from 57.1 µM), usual class: cytotoxic | actives 0.12% (n = 150,000); further: nearly all actives have a fitted effect of over 30% in size
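HEK-293-SNCA-luc cells (1500/well) plated 24 h, then exposed 24 h to a dilution series; GF-AFC added 30 min at 37C, fluorescence 405/540 nm; normalised to medium-only and DMSO wells, Hill fit.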
IP6K1 inhibitor: Primary qHTS assay for small molecule inhibitors of Inositol hexaphosphate kinase 1 (IP6K1); Inositol hexakisphosphate kinase 1 (Homo sapiens), Q92551; IP6K1 kinase, ADP-Glo luminescence, 2 h; active compounds read low; activity change, % (series mostly up to about 58 µM); actives 0.81% (n = 140,000); in the data active means activity change below about -25%
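ADP-Glo luminescence measures ADP made by human IP6K1 during a 2 h RT reaction with ATP/IP6 (mix at 1.3 mM/130 uM); top library doses 57.5 and 19.1 uM final.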
SNCA expr inh: Primary qHTS assay for inhibitors of alpha-synuclein gene (SNCA) expression; Potency, µM (titrated, usually from 57.2 µM), hits mostly inhibitors; actives 0.17% (n = 140,000); HEK-293 SNCA-luciferase knock-in, luminescence, 24 h; further: nearly all actives have a fitted effect of over 45% in size
KDM5B inh: Primary screen for KDM5B Histone Demethylases FDH-coupled qHTS; Lysine-specific demethylase 5B (Homo sapiens), Q9UGL1; KDM5B demethylase, FDH-coupled NADH fluorescence (FDH is formaldehyde dehydrogenase); Potency, µM (top dose mostly 57.7 µM), most hits filed as inhibitors; actives 2.6% (n = 220,000); AID 1347165, 2019; further: nearly all actives have a fitted effect of over 70% in size
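Here, H3K4me3 peptide (12.5 µM in substrate mix) is demethylated by KDM5BΔAP, 200 nM final, after 10 min compound exposure. Formaldehyde product is coupled through FDH (0.25 U/mL in mix) to NADH fluorescence; 30-min ΔRFU feeds dose-response curves.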
Large screens that a line does not name were inactive. Unless noted, the call rests on the fitted dose curve; in most records, active means well fitted curve in the direction sought with a large enough effect; inconclusive means small, poorly fitted or top-dose-only effect, or another doubt; inactive means no such curve, though single readings can be large; an effect the other way counts as inactive or inconclusive.

O=C(NCc1c[nH]c2ncccc12)c1ccncc1	none
COCCNC(=O)c1ccc2nccn2c1	KDM5B inh 35µM
CCc1ccc(N2CC(c3noc(-c4ccc(OC)cc4OC)n3)CC2=O)cc1 (centres undefined)	KDM5B inh 32µM
O=C(N[C@H]1CCN2C(=O)N(c3cccc4nsnc34)C(=O)[C@@H]2C1)c1ccnc(Cl)c1	KDM5B inh 28.2µM
Cc1nn2c(c1-c1ccccc1[S+](C)(=O)[O-])N(CCC(C)C)CCC2	SNCA viab count inconclusive, SNCA expr inh 3.16µM, KDM5B inh 22.4µM
Cc1nn(C)c(C)c1C(=O)N[C@@H]1CN(c2ncccn2)C[C@H]1CO	KDM5B inh 20µM
O=C(NCc1cccnc1)c1nc(-c2cccc(F)c2)c2cnccn12	KDM5B inh 22.4µM
O=C(NCc1ccc2c(c1)OCO2)c1nc(-c2ccccc2)c2ccccn12	KDM5B inh inconclusive
N#Cc1ccc(C(=O)N2CCC3(CC2)CN(c2ncccn2)CC3CO)cc1 (centres undefined)	KDM5B inh 22µM
O=c1c2nc(-c3ccc(Cl)cc3)ccc2ncn1Cc1ccccn1	KDM5B inh 35µM
Cc1cc(C)c(CNC(=O)c2cc(-c3cccc4[nH]ccc34)cc3ncn(C)c23)c(=O)[nH]1	KDM5B inh inconclusive
CC(=O)Nc1ccc(C2(C(=O)N3CCN(c4ccccn4)CC3)CCCCC2)cc1	KDM5B inh 28µM
CC(C)c1cc(C=O)c(O)c(C=O)c1	none (no result: SNCA viab count, IP6K1 inhibitor, SNCA expr inh)
C=CC(=O)Nc1cccc(Nc2nc(Nc3ccc(NC4CN(CCF)C4)cc3OC)ncc2C(F)(F)F)c1	SNCA viab count 4.7µM (no result: SNCA expr inh, KDM5B inh)
O=C(NCc1ccc(-c2ccc(F)cc2)o1)C1CC(=O)N(Cc2cccnc2)C1 (centres undefined)	KDM5B inh 25µM
COc1ccc(F)cc1-c1ccc(CN2CCC(NC(=O)Nc3ccc(C)c(F)c3)C2)cc1 (centres undefined)	none (no result: SNCA viab count, SNCA expr inh, KDM5B inh)
c1cc2c(cc1N1CCC(N[C@H]3C[C@@H]4OCC[C@H]34)CC1)CCC2	none
CCc1noc(-c2ccn3c(CNC(=O)c4cc(F)ccc4Cl)nnc3c2)n1	KDM5B inh 28µM
Cn1c2c(c3cc(F)ccc31)CN(C(=O)Nc1ccccc1)CC2	KDM5B inh inconclusive
Cc1ccc(-c2cc(-c3cccnc3)c3cncn3c2)cn1	KDM5B inh 35µM
Cc1ccccc1NC(=O)CSc1ccc(N2CCC(C(=O)N3CCCCC3)CC2)nn1	none (no result: SNCA viab count, IP6K1 inhibitor, SNCA expr inh)
COc1ccc(CNC(=O)c2cc3c(N4CCCC4)nc(C)cn3n2)c(OC)c1	KDM5B inh 28µM
O=C1CC(c2noc(-c3ccc4c(c3)OCO4)n2)CN1c1ccc(Cl)cc1 (centres undefined)	KDM5B inh 28.2µM
CS(=O)(=O)c1ccc(CN2CCN3C(=O)N(Cc4ccccn4)C[C@H]3C2)cc1	KDM5B inh 28µM
CN1CCC2(C1)CN(Cc1ccccc1)c1ccc(C(=O)NCc3cccs3)cc12 (centres undefined)	KDM5B inh 35µM
O=C(C1CCc2ncc(-c3ccsc3)n2C1)N1CCN(c2ccccn2)CC1 (centres undefined)	SNCA expr inh inconclusive, KDM5B inh 25µM
Cn1nc(C2CCCN2)c2c(C(=O)NCc3ccncc3)cc(C3CC3)nc21 (centres undefined)	KDM5B inh 79.4µM
Cc1nc(C(C)C)ncc1C(=O)N1CCC2(CCCN(C)C2=O)C1 (centres undefined)	none
COCCNC(=O)c1cc(C2CC2)nc2onc(C3CCCN3)c12 (centres undefined)	KDM5B inh 56µM
OCCCNC(=S)NCc1ccccc1	none (no result: SNCA viab count, IP6K1 inhibitor, SNCA expr inh)
COc1ccc(-c2ccc3ncn(Cc4ccccn4)c(=O)c3n2)cc1F	KDM5B inh 35µM
COC(=O)[C@@H]1CCCN1c1ccc(-c2nc(-c3ccccc3F)no2)cn1	SNCA expr inh 11µM, KDM5B inh 25µM
CCc1noc(-c2ccn3c(CNC(=O)C4CCC4)nnc3c2)n1	none
COc1ccc(NC(=O)O[C@@H]2CO[C@H]3[C@@H]2OC[C@@H]3Nc2nccc(-c3cccs3)n2)cc1	none
CCN(CC)C(=O)c1ccc(-c2nnc3ccc(NC(=O)C4CC4)cn23)cc1	KDM5B inh 22µM
COc1ccccc1Nc1ccnc(N2CCN(C(=O)Cc3cccc(Cl)c3)CC2)n1	SNCA viab count inconclusive, SNCA expr inh inconclusive (no result: KDM5B inh)
O=C1c2cnc(-c3ccccc3OCc3ccccc3)nc2OCCN1CC1CC1	KDM5B inh 32µM
COc1ccc(NC(=O)Cn2cccc2-c2nc(-c3ccccc3)no2)cc1	none
